Active and inactive are the calls of the source. How the source made its calls: active means hit-call score of the fitted dose curve at least 0.9, where 1 is the maximum; inactive means score below 0.9.
Each compound was assayed on Urokinase-type plasminogen activator receptor (uPAR), PLAUR (gene 5329) (assay: BSK_BE3C_uPAR: BioMAP Diversity Plus: BE3C Assay for Urokinase-type plasminogen activator receptor (uPAR) Biomarker Activity (AID 2283039;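 on outcome: cells exposed to compound for one day before measurement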)). Details: primary human bronchial epithelial cells; actives raise or lower the signal.
Method: BSK_BE3C is a cell-based, multiplexed-readout assay that uses bronchial epithelial cell, a human lung primary cell, with measurements taken at 24 hours after chemical dosing in a 96-well plate.BSK_BE3CAR is an assay component measured in the BSK_BE3C assay. It measures uPAR antibody related to regulation of gene expression using ELISA technology.Data from the assay component BSK_BE3CAR was analyzed into 1 assay endpoint. This assay endpoint, BSK_BE3CAR, was analyzed with bidirectional fitting relative to DMSO as the negative control and baseline of activity. Using a type of binding reporter, gain or loss-of-signal activity can be used to understand changes in the signaling as they relate to the gene PLAUR. Furthermore, this assay endpoint can be referred to as a primary readout, because this assay has produced multiple assay endpoints where this one serves a signaling function. To generalize the intended target to other relatable targets, this assay endpoint is annotated to the cytokine intended target family, where the subfamily is plasmogen activator.
The levels of cell surface (or secreted, indicated by the prefix "s") biomarker endpoints were measured by ELISA. Overt cytotoxicity to cells in confluent adherent cultures (all systems other than the BT system) was assessed by measuring total protein levels using sulforhodamine B (SRB) staining in parallel cultures at the time of biomarker measurements, indicated as SRB endpoints. For proliferation assays for adherent cell types, individual cell types are cultured at sub-confluence and relative cell numbers quantified by SRB staining at time points optimized for each system (48 h: 3C and CASM3C systems; 72 h: BT and HDF3CGF systems; 96 h: SAg system). SRB was performed by staining cells with 0.1% SRB after fixation with 10% TCA and reading wells at 560 nm.Viability and proliferation of PBMC (T cells) was quantified by Alamar Blue reduction for the SAg and BT systems. For PBMC viability (referred to as PBMC Cytotoxicity within the assay endpoint names), cells were plated (75,000/well in a 96-well plate) and then chemical samples added for 1 h before addition of activators, SEB and TSST-1 (20 ng/mL final concentration each). Cells were incubated for 90 h. Then, Alamar Blue (20 uL/well) (Invitrogen, Cat DAL1100) was added for 6 h, and the plates were read with a fluorescence microplate reader at 546/580 nm (excitation/emission). For PBMC proliferation, cells were plated and activated as above but incubated for only 16 h prior to addition of Alamar Blue. Plates were read after 6 h.

Q: With `Clc1ccccc1C(c1ccccc1)(c1ccccc1)n1ccnc1` as the compound, how does the AC50 read?
A: The AC50 was 9.68 µM (active).

Q: Which AC50 does the source give for `O=C(O)Cc1cc(I)c(Oc2ccc(O)c(I)c2)c(I)c1` here?
A: Its AC50 is 32.8 µM (active).

Q: With `CC1=CC(=O)/C(=C(/C)O)C(=O)O1` as the compound, how does the outcome read?
A: The outcome was “inactive”.

Q: `CCCCOC(=O)c1ccc(O)cc1` was tested. Which outcome did it give?
A: Its outcome is “inactive”.

Q: How did the outcome turn out when `CC[C@@H]1C[C@H](N(Cc2cc(C(F)(F)F)cc(C(F)(F)F)c2)C(C)=O)c2cc(C(F)(F)F)ccc2N1C(=O)OC(C)C` was run?
A: Its outcome is “inactive”.

Q: With `CCCCCCCC[Si](OCC)(OCC)OCC` as the compound, how does the outcome read?
A: The outcome was “inactive”.

Q: With `Oc1ccc2ccccc2c1` as the compound, how does the outcome read?
A: The outcome was “inactive”.

Q: `CCN(CC)C(=O)c1cc(S(=O)(=O)Cc2ccccc2)c(N2CCC(c3ccccc3)CC2)cc1N(CC)CCN(C)C` was tested. Which AC50 did it give?
A: The AC50 was 10.4 µM (active).

Q: With `Cc1c2ccccc2c(C)c2c1ccc1ccccc12` as the compound, how does the outcome read?
A: Its outcome is “inactive”.

Q: With `CC1(C)NC(=O)N(c2ccc([N+](=O)[O-])c(C(F)(F)F)c2)C1=O` as the compound, how does the outcome read?
A: Its outcome is “inactive”.

Q: How did the outcome turn out when `COc1cccc([C@H](O)C2CCN(CCc3ccc(F)cc3)CC2)c1OC` was run?
A: Its outcome is “inactive”.

Q: Which AC50 does the source give for `CCCCCCCCOC(=O)c1cc(O)c(O)c(O)c1` here?
A: The AC50 was 36.5 µM (active).

Q: With `CC(C)(C)c1cc(/C=C2\SC(N)=NC2=O)cc(C(C)(C)C)c1O` as the compound, how does the outcome read?
A: Its outcome is “inactive”.

Q: With `Cc1cn([C@H]2C[C@H](N=[N+]=[N-])[C@@H](CO)O2)c(=O)[nH]c1=O` as the compound, how does the outcome read?
A: Its outcome is “inactive”.

Q: How did the outcome turn out when `O=c1c(-c2ccc(O)cc2)coc2cc(O)cc(O)c12` was run?
A: Its outcome is “inactive”.

Q: With `CCN(Cc1cccc(S(=O)(=O)O)c1)c1ccc(C(=C2C=CC(=[N+](CC)Cc3cccc(S(=O)(=O)O)c3)C=C2)c2ccccc2S(=O)(=O)[O-])cc1` as the compound, how does the outcome read?
A: Its outcome is “inactive”.

Q: How did the AC50 turn out when `CN(C)C(=O)C1(N2CCCCC2)CCN(CC[C@@]2(c3ccc(Cl)c(Cl)c3)CN(C(=O)c3ccccc3)CCO2)CC1` was run?
A: The AC50 was 12 µM (active).

Q: How did the AC50 turn out when `CCOC(=O)O[C@H](C)OC(=O)c1ccc2c(c1)cc(C(=O)NC1CCN(C(C)C)CC1)n2Cc1cc(-c2ccc(Cl)s2)on1` was run?
A: Its AC50 is 9.89 µM (active).

Q: How did the outcome turn out when `Cc1ccc(C(C)C)cc1` was run?
A: Its outcome is “inactive”.

Q: For `COc1cc(C(=O)NC2CCN(C)CC2)ccc1Nc1ncc2c(n1)N(C1CCCC1)CC(F)(F)C(=O)N2C`, which AC50 is on record?
A: Its AC50 is 5.34 µM (active).

Q: How did the outcome turn out when `O=C1CCC(C2CCCCC2)CC1` was run?
A: The outcome was “inactive”.

Q: Which AC50 does the source give for `CC(C)(C)c1csc(-c2cc3cc(OCc4ccccc4CC(=O)O)ccc3o2)n1` here?
A: The AC50 was 12.2 µM (active).

Q: How did the outcome turn out when `Cc1oc2c(NC(=O)c3c(Cl)cccc3Cl)cccc2c1C(C)(C)O` was run?
A: Its outcome is “inactive”.

Q: With `CCCCCCCCCCCCO` as the compound, how does the outcome read?
A: Its outcome is “inactive”.

Q: Which outcome does the source give for `Cc1occc1C(=O)Nc1ccc(C(=O)N2CCC(F)(F)/C(=C\C(=O)N3CCC(N4CCCCC4)CC3)c3ccccc32)cc1` here?
A: Its outcome is “inactive”.

Q: How did the outcome turn out when `c1ccc(C[n+]2cccc3ccccc32)cc1` was run?
A: The outcome was “inactive”.

Q: For `NC(=O)c1nc(-c2cccc(-c3cc(F)ccc3OCC(F)(F)C(F)(F)F)c2)n[nH]1`, which AC50 is on record?
A: The AC50 was 35.3 µM (active).

Q: For `CN(C)c1ccc(C(=C2C=CC(=[N+](C)C)C=C2)c2ccc(N(C)C)cc2)cc1`, which AC50 is on record?
A: The AC50 was 5.52 µM (active).

Q: `CC(C)(c1cc(Br)c(O)c(Br)c1)c1cc(Br)c(O)c(Br)c1` was tested. Which AC50 did it give?
A: Its AC50 is 9.25 µM (active).

Q: With `c1ccc2n[nH]nc2c1` as the compound, how does the outcome read?
A: Its outcome is “inactive”.

Q: How did the outcome turn out when `O=C=NCCCCCCN=C=O` was run?
A: The outcome was “inactive”.

Q: How did the outcome turn out when `CCCCCCCCCCCO` was run?
A: Its outcome is “inactive”.

Q: With `O=CCCCC=O` as the compound, how does the outcome read?
A: Its outcome is “inactive”.

Q: With `CCCOC(=O)c1cc(O)c(O)c(O)c1` as the compound, how does the outcome read?
A: Its outcome is “inactive”.

Q: `O=c1[nH]sc2ccccc12` was tested. Which AC50 did it give?
A: Its AC50 is 35 µM (active).

Q: With `CCCCCCCCOc1ccc(C(=O)c2ccccc2)c(O)c1` as the compound, how does the outcome read?
A: Its outcome is “inactive”.

Q: With `Cc1ncc(CO)c(CO)c1O` as the compound, how does the outcome read?
A: The outcome was “inactive”.

Q: `CCCCCCCCN(C)CCCCCCCC` was tested. Which outcome did it give?
A: The outcome was “inactive”.

Q: For `CCCCCCCCCC(=O)O`, which outcome is on record?
A: The outcome was “inactive”.

Q: `COc1ccc2cc(S(=O)(=O)N[C@H](CC(=O)N[C@H](Cc3ccc(CN4[C@H](C)CCC[C@@H]4C)cc3)C(=O)N(C)C(C)C)c3ccc4c(c3)OCO4)ccc2c1` was tested. Which AC50 did it give?
A: Its AC50 is 18.5 µM (active).
